Molecules are shown by their SMILES. Counter-ions that a name gives are not always drawn. ± gives the standard error. In all, about 1,300 compounds went through this assay and about 75 (6%) showed an effect of 50% or more. For the sample, strong results were picked, then their nearest neighbours and some compounds at random.

The values below come from the supplement of paper PMC8007513.

The subject of this assay is Trichoderma virens ATCC 9645. The experiment in a line: growth yield (OD600) relative to untreated control; higher = less growth inhibition. The conditions noted are these: compound concentration: 100 uM. The method, boiled down:
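A biocide at 200 ng ml^−1 was co-applied to some wells, and library compounds were present in all test wells at 100 μM final. The wells held 100 μl of Trichoderma virens ATCC 9645 spores at 15,000 spores ml^−1 in potato dextrose broth, grown at 30 °C in 96-well plates, with OD600 read at 40 h and 72 h. Results are relative growth against the control without either agent, averaged across duplicate screens.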

For the compound `C=CCN1CCCC1CNC(=O)c1cc2nn[nH]c2cc1OC` (stereo not given) [Alizapride hydrochloride], the growth yield is, setting by setting: (40 h) 108 ± 4.3%; (72 h) 109 ± 2.7%.

For `CCSc1ccc2c(c1)N(CCCN1CCN(C)CC1)c1ccccc1S2` [Thiethylperazine dimalate], the growth yield is, setting by setting: (40 h) 3.02 ± 0.16%; (72 h) 2.73 ± 0.42%.

Take `CCC1(c2ccccc2)NC(=O)N(C)C1=O` (stereo not drawn) [Mephenytoin]: the growth yield is, setting by setting: (40 h) 110 ± 4.9%; (72 h) 102 ± 4.5%.

For `C[C@@H]1CCC[C@H](C)N1NC(=O)c1ccc(Cl)c(S(N)(=O)=O)c1` [Clopamide], the growth yield was determined as 99.6 ± 1.8% (40 h) and 103 ± 3% (72 h).

In turn, `Nc1nc(NC2CC2)c2ncn([C@H]3C=C[C@@H](CO)C3)c2n1` [Abacavir Sulfate] had a growth yield (40 h) of 97.2 ± 2.5% and a growth yield (72 h) of 98.48 ± 0.1%.

Take `CN(C)CCCO[C@@H]1[C@H]2OC(C)(C)O[C@H]2O[C@@H]1[C@H](O)CO` [Amiprilose hydrochloride]: the growth yield is 100.5 ± 0.79% (40 h) and 101.6 ± 0.73% (72 h).

Take `CN(C)CCCN1c2ccccc2Sc2ccccc21` [Promazine hydrochloride]: the growth yield is, setting by setting: (40 h) 91.33 ± 0.16%; (72 h) 95.6%.

Compound `CCC(C)(C)C(=O)O[C@H]1C[C@@H](C)C=C2C=C[C@H](C)[C@H](CC[C@@H]3C[C@@H](O)CC(=O)O3)[C@H]21` [Simvastatin] came in with a growth yield (40 h) of 103 ± 1.3% and a growth yield (72 h) of 96.2 ± 4.5%.

As for `COc1ccccc1N1CCN(CC(O)COc2cccc3ccccc23)CC1` (stereo not given) [Naftopidil dihydrochloride], the growth yield was found to be 97.4 ± 1.1% (40 h) and 110.22 ± 0.1% (72 h).

In the case of `CC(=O)OC[C@H]1O[C@@H]([S-])[C@H](OC(C)=O)[C@@H](OC(C)=O)[C@@H]1OC(C)=O.CCP(CC)CC.[Au+]` [Auranofin], the growth yield runs as follows: (40 h) 25.6 ± 2.1%; (72 h) 33 ± 2%.

In the case of `CC(=O)c1ccc2c(c1)N(CCCN(C)C)c1ccccc1S2` [Acetopromazine maleate salt], the growth yield (40 h) is 109 ± 5.9% and the growth yield (72 h) was found to be 111 ± 4.1%.

Consider `O=C(O)/C=C/c1ccc(Cn2ccnc2)cc1` [Ozagrel hydrochloride], for which the growth yield was 110 ± 9.5% (40 h) and 106 ± 5.1% (72 h).

The compound `N[C@@H](Cc1cc(I)c(Oc2ccc(O)c(I)c2)c(I)c1)C(=O)O` [Liothyronine] had a growth yield (40 h) of 91.3 ± 3.3% and a growth yield (72 h) of 97.3 ± 1.1%.

As to `CN1CCN(CCCN2c3ccccc3Sc3ccc(C(F)(F)F)cc32)CC1` [Trifluoperazine dihydrochloride], the growth yield by setting is: (40 h) 20 ± 0.95%; (72 h) 63.35 ± 0.42%.

As for `O=C(O[C@@H]1C[C@@H]2C[C@H]3C[C@H](C1)N2CC3=O)c1c[nH]c2ccccc12` [Dolasetron mesilate], the growth yield reads like this: (40 h) 106 ± 3.3%; (72 h) 104 ± 1.9%.

For the compound `Cc1onc(-c2ccccc2)c1C(=O)N[C@@H]1C(=O)N2[C@@H]1SC(C)(C)[C@@H]2C(=O)O` [Oxacillin sodium], the growth yield is 111 ± 1.6% (40 h) and 105 ± 1.4% (72 h).

With `CCOC(=O)N1CCC(=C2c3ccc(Cl)cc3CCc3cccnc32)CC1` [Loratadine], the growth yield reads like this: (40 h) 19.2 ± 12%; (72 h) 73.6%.

With `CC(=O)N(CC(C)C(=O)O)c1c(I)cc(I)c(N)c1I` (stereo not given) [Iocetamic acid], the growth yield by setting is: (40 h) 107 ± 1.6%; (72 h) 104 ± 1.1%.

As for `CCCCNc1ccc(C(=O)OCCOCCOCCOCCOCCOCCOCCOCCOCCOC)cc1` [Benzonatate], the growth yield amounted to 92.1 ± 2.5% (40 h) and 89.1 ± 2.1% (72 h).

For the compound `CN(C)CCOc1ccc(/C(=C(/CCCl)c2ccccc2)c2ccccc2)cc1` [Toremifene], the growth yield by setting is: (40 h) 3.81 ± 0.32%; (72 h) 2.73 ± 0.21%.

Take `CC(C)(CO)C(O)C(=O)NCCCO` (stereo not given) [Panthenol (D)]: the growth yield runs as follows: (40 h) 100 ± 4.5%; (72 h) 98.1 ± 3%.

`CC(=O)N[C@@H](CC(=O)N[C@@H](CCC(=O)O)C(=O)O)C(=O)O` [Spaglumic acid]: the growth yield reads like this: (40 h) 101 ± 3.5%; (72 h) 99.5 ± 1.4%.

For the compound `Nc1cc(N2CCCCC2)nc(N)[n+]1[O-]` [Minoxidil], the growth yield reads like this: (40 h) 104 ± 3.2%; (72 h) 102 ± 1.3%.

As to `CC1(C)O[C@@H]2C[C@H]3[C@@H]4C[C@H](F)C5=CC(=O)C=C[C@]5(C)[C@H]4[C@@H](O)C[C@]3(C)[C@]2(C(=O)CO)O1` [Flunisolide], the growth yield is, setting by setting: (40 h) 100.5 ± 0.48%; (72 h) 96.5 ± 1.3%.

Consider `CCC(C)(C)c1ccc(CC(C)CN2C[C@@H](C)O[C@@H](C)C2)cc1` (stereo not given in full) [Amorolfine hydrochloride], for which the growth yield reads like this: (40 h) 4.45 ± 0.32%; (72 h) 2.94 ± 0.21%.

Compound `COc1ccc(C[C@@H]2c3cc(OC)c(OC)cc3CC[N@+]2(C)CCC(=O)OCCCCCOC(=O)CC[N@@+]2(C)CCc3cc(OC)c(OC)cc3[C@H]2Cc2ccc(OC)c(OC)c2)cc1OC` [Cisatracurium besylate] registered a growth yield (40 h) of 95 ± 1.3% and a growth yield (72 h) of 94 ± 3.4%.

On to `O=C(NCCN1CCOCC1)c1ccc(Cl)cc1` [Moclobemide], for which the growth yield was 102 ± 2.1% (40 h) and 106 ± 2% (72 h).

On to `Nc1nc(=O)c2c([nH]1)NC[C@@H](CNc1ccc(C(=O)N[C@@H](CCC(=O)O)C(=O)O)cc1)N2C=O` [Folinic acid calcium salt], for which the growth yield is, setting by setting: (40 h) 99.8 ± 2.5%; (72 h) 92 ± 4.1%.

As to `COc1ccc(CN(CCN(C)C)c2ccccn2)cc1` [Pyrilamine maleate], the growth yield is, setting by setting: (40 h) 101 ± 1.1%; (72 h) 103 ± 1.5%.

For `CCC(=O)OCC(=O)[C@@]1(OC(=O)CC)[C@H](C)C[C@H]2[C@H]3[C@H]([C@@H](O)C[C@@]21C)[C@@]1(C)C=CC(=O)C=C1C[C@H]3Cl` [Alclometasone dipropionate], the growth yield was found to be 101 ± 4% (40 h) and 97.7 ± 1.7% (72 h).

Regarding `O=C(O)CCC(=O)Nc1ccc(S(=O)(=O)Nc2nccs2)cc1` [Succinylsulfathiazole], the growth yield by setting is: (40 h) 94.7 ± 3.5%; (72 h) 93.9 ± 2.6%.

As for `CCN[C@H]1C[C@H](C)S(=O)(=O)c2sc(S(N)(=O)=O)cc21` [Dorzolamide hydrochloride], the growth yield is, setting by setting: (40 h) 99.3 ± 5.6%; (72 h) 92.7 ± 6.7%.

For `CC(C)CC(=O)N[C@H](C(=O)N[C@H](C(=O)N[C@@H](CC(C)C)[C@@H](O)CC(=O)N[C@@H](C)C(=O)N[C@@H](CC(C)C)[C@@H](O)CC(=O)O)C(C)C)C(C)C` [Pepstatin A], the growth yield by setting is: (40 h) 106 ± 5.4%; (72 h) 102 ± 7.8%.

For the compound `CCN(CC)CCN[C@@H](C(=O)OCCC(C)C)c1ccccc1` [Camylofine chlorhydrate], the growth yield is, setting by setting: (40 h) 104 ± 1.8%; (72 h) 102 ± 1.5%.

With `OCCN1CCN(CCCN2c3ccccc3Sc3ccc(Cl)cc32)CC1` [Perphenazine], the growth yield by setting is: (40 h) 59.1 ± 5.1%; (72 h) 113 ± 14%.
